Hits are enriched below; roughly 11% of the tested compounds scored in any of these assays.
ALDH1A1 inh = blocks purified human ALDH1A1 activity | hit rate 7.3% among 220,000 | Potency, µM (top dose mostly 75.3 µM), for the others: at the top dose activity, negative = inhibition, hits mostly inhibitors | P00352 | Purified ALDH1A1, NADH fluorescence, propionaldehyde substrate;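 also: potency is read from the fitted curve at half-maximal effect; plate controls were no enzyme wells and a reference inhibitor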
HPGD block = blocks human HPGD enzyme activity | purified HPGD, NADH fluorescence kinetic, PGE2 substrate | Potency, µM, inactives show top-dose activity change, negative = inhibition, actives largely listed as inhibitors | hit rate 4.3% among 150,000; also: potency is read from the fitted curve at half-maximal effect
Target sequence (P15428 whole entry, looked up): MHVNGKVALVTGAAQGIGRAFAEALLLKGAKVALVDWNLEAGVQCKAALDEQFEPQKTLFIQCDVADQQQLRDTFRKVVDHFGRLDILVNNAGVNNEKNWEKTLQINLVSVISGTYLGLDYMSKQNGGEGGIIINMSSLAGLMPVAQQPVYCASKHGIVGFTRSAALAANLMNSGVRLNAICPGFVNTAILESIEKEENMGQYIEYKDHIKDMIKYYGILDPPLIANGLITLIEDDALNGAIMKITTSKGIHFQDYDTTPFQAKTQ
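NADH formation kinetics: reaction with 30 uM PGE2 and 1 mM NAD+ (final), 20 nM enzyme, Tris-HCl pH 8 with Tween 20, after 15 min compound preincubation at room temperature. Fluorescence change, last versus first of five reads.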
PNC assembly inh = inhibitors of perinucleolar compartment assembly; PC3M PTB-GFP, PNC prevalence imaging, 16 h; hits give low values; activity change (PNC), negative = inhibition, % at 10 µM; hit rate 3.1% among 140,000; AID 2417;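 active = readout at or below -70, meaning at least 70% loss of cells showing the perinucleolar compartment, a nuclear body marking cancer cells; inconclusive = readout between -30 and a set limit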;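 also: plate controls were DMSO wells for no effect and camptothecin positive control wells for full effect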
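Compounds are pinned in duplicate onto adhered PC3M cells stably expressing GFP-tagged PTB and incubated 16 h at 37 C. Cells are then fixed, nuclei stained with Hoechst, and PNC-positive cells counted.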
The depositor's hits bear a star; u = inconclusive; x = not tested or not shown; [ ] = dose if it differs, or a comment. Unless noted, calls follow the shape of the dose curve; as a rule, active = well fitted inhibition curve with a large enough effect (not every such curve was filed as active); inconclusive = small, poorly fitted or top-dose-only effect, or another doubt; inactive = no such curve, though single readings can be large or run the other way. Unless noted, % is scaled to controls: 0 for no effect and ±100 for the full control effect.

SMILES | ALDH1A1 inh | HPGD block | PNC assembly inh
O=C(CN(c1ccccc1F)S(=O)(=O)c1ccccc1)N1CCCCCC1 | 28µM* | 3% | -1
CC(C)Oc1ccc(C(=O)Nc2nnc(SCC(=O)N3CCOCC3)s2)cc1 | -2% | -2% | -16
O=C(CNC(=O)c1ccccc1)N/N=C/c1cc(Br)ccc1O | 8% | -10% | -28
Nc1nc(SCC(=O)Nc2ccc3c(c2)OCO3)n[nH]1 | -4% | x | x
O=C(CSc1nnc(Nc2ccccc2)s1)Nc1cccc(S(=O)(=O)N2CCCCC2)c1 | -6% | -16% | -9
c1cn(CCCNc2ncnc3nc[nH]c23)cn1 | 6% | -3% | -112*
COCC(=O)OCC(=O)Nc1cc(C)c(C)cc1[N+](=O)[O-] | -5% | -11% | 22
COc1ccccc1C1CC(=O)Oc2c(C(C)C)ccc(C)c21 (stereo not drawn) | 8% | -18% | x
NNC(=O)C(Cc1c[nH]c2ccccc12)NC(=O)c1ccccc1 (stereo not drawn) | -18% | x | x
CCOc1ccc(NC(=O)c2cc3c(=O)n(C)c4ccccc4c3n2C)cc1 | u | u | -25
CCN1CCN(C(=S)c2ccc(-c3ccccc3)cc2)CC1 | -12% | x | x
O=c1c2cnn(-c3ccccc3Cl)c2ncn1Cc1cccnc1 | 0% | -24% | 19
CCn1c(SCC(=O)N2CCCCC2C)nc2ccsc2c1=O (stereo not drawn) | 7.9µM* | u | u
Cc1ccc(C(=O)NCC(=O)OCC(=O)c2ccc3c(c2)OCCO3)cc1C | u | -16% | 26
COc1ccc(C)cc1NS(=O)(=O)c1ccc(NC(=O)CN(c2cc([N+](=O)[O-])ccc2C)S(C)(=O)=O)cc1 | 9% | -15% | u
Cc1c(C(=O)OCC(=O)Nc2ccc3c(c2)OCO3)cccc1[N+](=O)[O-] | 8.9µM* | -11% | 4
O=C(Nc1ccc2ccccc2c1)c1cnccn1 | -9% | -9% | 14
COc1ccc(CC(=O)NNC(=O)CCc2ccccc2)cc1 | 5% | x | x
COc1ccc(N=C2S/C(=C\c3ccc(C)o3)C(=O)N2CC(C)C)cc1 | 8.9µM* | -26% | 14
O=C(O)COC(=O)C1C(c2ccccc2)C(C(=O)O)C1c1ccccc1 (stereo not drawn) | 4% | x | x
O=C(NCCN1CCOCC1)C1CCC(CNS(=O)(=O)c2ccccc2)CC1 (stereo not drawn) | 13µM* | -12% | 14
CCN(CC)C(=O)c1ccc(S(=O)(=O)NCc2cccnc2)cc1 | 5% | u | 8
Cc1ccc(C)c(NC(=S)NNC(=O)c2sccc2C)c1 | -2% | -11% | 43
COc1ccc(C(=O)CN2CCN(c3ccc(F)cc3)CC2)cc1OC | 13µM* | -1% | 62
O=C(CP(=O)(c1ccccc1)c1ccccc1)N/N=C/c1cc(Br)cc(Br)c1O | -2% | 0.14µM* | -30
SMILES | ALDH1A1 inh | HPGD block | PNC assembly inh
CC(=O)Nc1ccc(S(=O)(=O)NCc2ccc(C)cc2)cc1 | -8% | -15% | -110*
COc1ccc(-c2nc(N)n(C(=O)c3cccs3)n2)cc1 | 2% | x | x
CCOC(=O)c1cc(NC(=O)COC)ccc1O | -4% | x | x
COc1ccc(CCN2C(=O)CC(C(N)=O)SC2=Nc2ccccc2)cc1OC (stereo not drawn) | 14µM* | -9% | u
O=[N+]([O-])c1ccc(NCCCNS(=O)(=O)c2ccccc2)cc1 | 18µM* | x | x
COc1ccc(C(C#N)N2CCC(c3ccccc3)=N2)cc1OC (stereo not drawn) | 2.2µM* | x | x
Cc1cc(C(=O)NNC(=S)NCc2ccco2)n(C)n1 | u | -22% | u
CCS(=O)(=O)N1CCCC(C(=O)NC2CCCCC2C)C1 (stereo not drawn) | 0% | 1% | 63
O=C(NC1CCCC1)c1ccc(CSc2nc3ccncc3n2Cc2ccc(F)cc2)cc1 | -7% | 3.2µM* | 56
O=C(NCC1CCCO1)c1ccc2c(c1)C(=O)N(C1CCCCC1)C2=O (stereo not drawn) | 8.9µM* | -11% | 48
CC(CCc1ccccc1)NC(=O)Cc1ccccc1 (stereo not drawn) | -3% | -12% | -22
CN=C(Nc1cccc(OC)c1)SC1CC(=O)N(c2ccc(C(=O)O)cc2)C1=O (stereo not drawn) | 4% | -12% | 53
Cc1nc(N2CCC(C)CC2)c2nnn(Cc3ccccc3)c2n1 | u | -28% | 329
CC(C)(C)c1ccc(S(=O)(=O)NCc2ccc(C(=O)N3CCOCC3)cc2)cc1 | 11µM* | -11% | 18
O=C(O)c1cccc(Cn2c(Cl)c(/C=N/NC(=O)c3cccc(O)c3)sc2=O)c1 | -1% | x | x
CC(c1ccccc1)n1c(Cn2ncc3ccccc3c2=O)n[nH]c1=S (stereo not drawn) | -11% | x | x
Cc1ccc2c(CC(=O)OCc3csc(C)n3)coc2c1 | 6% | -10% | -100*
O=C(c1ccccc1C(F)(F)F)N1CCN(S(=O)(=O)c2ccccc2)CC1 | -5% | -7% | u
CCN(c1ccc(NC(=O)COC(=O)c2ccc(S(=O)(=O)N3CCCC3)cc2)cc1)C(C)C | -3% | -11% | 26
C=CCn1c(-c2csc(-c3ccccc3)n2)n[nH]c1=S | 0.11µM* | u | 1
COc1ccc(S(=O)(=O)n2oc(=O)cc2-c2ccccc2)cc1 | u | -14% | u
CCN(c1ccc(C)c(C)c1)S(=O)(=O)c1c(C)[nH]c(=O)[nH]c1=O | -9% | -9% | -16
COc1ccc(OCC(=O)N/N=c2\oc3c(OC)cccc3cc2C(N)=O)cc1 | 12% | -13% | -20
CCOc1cc(C(=O)Nc2ccc(C)cc2C)ccc1OCC(=O)N1CCCCC1 | 2% | -2% | -23
O=[N+]([O-])c1ccc(COc2cccc(CNc3ccc(F)cc3)c2)cc1 | 14µM* | -8% | u
SMILES | ALDH1A1 inh | HPGD block | PNC assembly inh
CC(C)COC(=S)Nc1ccccc1 | 25µM* | 11µM* | 3
O=C1CC(c2cccnc2)c2cc3c(cc2N1)OCO3 (stereo not drawn) | 12% | -8% | 23
O=C(COc1ccccc1)NCCSc1ccccc1 | -4% | -20% | 10
COc1cc(/C=N\NC(=O)c2sc(N)nc2C)cc(OC)c1OC | -12% | -21% | -18
Cc1c(N(C(=O)c2ccccn2)C2(C(=O)NC3CCCC3)CCCCC2)c(=O)n(-c2ccccc2)n1C | 7% | x | x
NC(CSCc1cccc(Br)c1)C(=O)O (stereo not drawn) | -11% | x | x
CC(=O)c1ccc(OC(C)C)c(CN2CCCCC2)c1 | u | -5% | -28
Cc1nn(C)c(C(=O)N/N=C/c2ccc(C(F)(F)F)cc2)c1[N+](=O)[O-] | 6% | -7% | -9
CCC(C)NC(=O)Cn1cnc2sc(C)cc2c1=O (stereo not drawn) | -1% | -5% | 76
